According to PubChem BioAssay (NCI):
Compounds without any hit were thinned out: in the full panel of roughly 83,000, 20% have a hit.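 Single-concentration screen, 48 h exposure, 96-well plates. Endpoint: percent growth. Below 10 = active.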 Unmarked numbers belong to inactive results. Calls of active or inactive are those of the source.

What follows are compounds tested on ACHN renal (assay: NCI-60 one-dose screen, 48 h (100 = growth as untreated, 0 = no growth, -100 = all killed)). Conditions: 10 µM unless noted.
Experimental: Growth inhibition of the ACHN human tumor cell line is measured as a screen for anti-cancer activity. Cells are grown in 96 well plates and exposed to the test compound for 48 hours. Compounds are tested at a single concentration, which is 10^-5 M for most compounds. The reported endpoint is percent growth (GI% or GIPRCNT), where numbers from 0 - 100% represent growth inhibition, and numbers from -100% - 0 represent cell death. For example, a value of 40 represents 60% growth inhibition. A value of 0 means no net growth occurred over the course of the experiment. A value of -40 indicates 40% of cells at the beginning of the experiment died by the end of the experiment. A value of -100 means all cells are dead at the end of the experiment.
NCI-60 Human Tumor Cell Lines Screen was performed using the standard one-dose NCI protocol, which is described in more detail at https://dtp.cancer.gov/discovery_development/nci-60/default.htm.
Compounds with GIPRCNT values below 10 were considered active. Activity score was based on GIPRCNT using the following formula: […]
Score is 0 for GIPRCNT values of 100 or above, 50 for GIPRCNT values of 0, and 100 for GIPRCNT values of -100.
With `NS(=O)(=O)c1ccc(-n2cc(-c3cccc(NC(=O)c4ccc(N5CCOCC5)c(C(F)(F)F)c4)c3)nn2)cc1` the growth was 43.5%. With `CCO/C=N/C1=C(C#N)C(c2ccc(Cl)cc2)c2sc3c(C)cccc3c2O1` (stereo not given) the growth was 31.8%. In the case of `CCCCCc1ccc(S(=O)(=O)Nc2cc(-c3csc(NC(=O)CN4CCN(CCO)CC4)n3)ccc2OC)cc1`, the growth is reported as 65.6%. `O=C(Cn1c(-c2ccccc2)nc2cc(Cl)c(Cl)cc21)N=Nc1c(O)[nH]c2ccc(Cl)cc12` gave a growth of 74.3%. Compound `C#C[C@]1(O)CC[C@H]2[C@@H]3CC=C4c5sc(-c6ccc(C)cc6)nc5CC[C@]4(C)[C@H]3CC[C@@]21C` has a growth of 21.5%. Compound `CN1c2ccccc2Sc2cc(C=C(C#N)C#N)ccc21` has a growth of 101%. Compound `CCCSc1nc(Nc2ccc(/C(C)=N\NC(N)=S)cc2)c(C#N)c(-c2ccccc2)n1` has a growth of 35.4%. With `COc1ccc2c(c1)Oc1nc(N)c(C#N)c(N)c1C2Sc1ccc(C)cc1` (stereo not given) the growth was -96.9% (active). Compound `CNc1ncc2cc(-c3ccc(-c4ncccc4F)cc3Cl)c(=O)n(CC3OCC(N)CO3)c2n1` (stereo not given) has a growth of 40.9%. With `Nc1nc(Nc2ccccc2SSc2ccccc2Nc2nc(N)nc(-c3ccc4ccccc4c3)n2)nc(-c2ccc3ccccc3c2)n1` the growth was 69.5%. For `COc1ccc(-n2c(/C=C3\C(=O)Nc4ccccc43)ccc2CO)cc1`, the growth was 93.6%. `Cc1ccc2sc3c(c2c1)OC(N)=C(C#N)C3c1cccc(F)c1` (stereo not given) showed a growth of 20.6%. Work on `CC(=O)Nc1cccc(Nc2nc(N[C@H](C)c3ccccc3)c3ccccc3n2)c1` yielded a growth of 77.9%. `CN(C)CCN(C)c1ccc2ncc(C#Cc3cncc(C(=O)Nc4ccc(CN5CCN(C)CC5)c(C(F)(F)F)c4)c3)n2n1` was tested, and the growth was 47.2%. For `COc1cc(/C=C2\C(=O)Nc3cc(Cl)ccc32)ccc1OCc1ccc(F)cc1`, the growth was 93.6%. `CC(=O)Nc1cccc(Nc2nc(N[C@@H](C)c3ccccc3)c3ccccc3n2)c1` was tested, and the growth was 28.6%. With `Cc1ccc2c(c1)C13C(=C2Br)CCCN1C(=O)c1ccccc13` (stereo not given) the growth was 95.5%. `O=C(NNc1nc2cc(F)c(F)cc2n2c(CN3CC4CNCC4C3)ccc12)c1cnccn1` (stereo not given) showed a growth of 15%. `O=C(CSc1nc2ccccc2c(=O)n1-c1ccccc1)Nc1ccc(-c2nc3ccc([N+](=O)[O-])cc3[nH]2)cc1` was tested, and the growth was 88.2%. `O=C(CSc1nnc(-c2ccc3nc(-c4ccccc4)[nH]c3c2)o1)Nc1ccc(C(=O)/C=C/c2ccccc2)cc1` was tested, and the growth was 102%. For `NS(=O)(=O)c1ccc(Nc2nc(SCC(=O)c3ccc(Cl)cc3)nc3c2CCCC3)cc1`, the growth was 42%. `CNC(=O)c1cc(-n2ccc3cc(NC(=O)Nc4ccc(N5CCOCC5)c(C(F)(F)F)c4)ccc32)ccn1` showed a growth of 56.9%. For `O=C(CN1CCN(c2cc(=O)n(-c3ccccc3)c3ccccc23)CC1)Nc1cccc(C(F)(F)F)c1`, the growth was 58.5%. `CCCCCCCn1cc2c(N[C@H](C)c3ccccc3)ncnc2n1` was tested, and the growth was 102%. `COc1ccc(/C=C/C(=O)c2cc(S(N)(=O)=O)c(OC)cc2OC)cc1` was tested, and the growth was 81.1%. `Nc1nc(-c2cccc([N+](=O)[O-])c2)c(N=Nc2ccccc2)s1` showed a growth of 63.2%. Work on `Cc1cccc2c3c(sc12)C(c1ccc(F)cc1)C(C#N)=C(/N=C/c1ccc(Cl)cc1)O3` (stereo not given) yielded a growth of 25.7%. Compound `C=C=COc1cccc(/C(N)=N/C(N)=N/c2nc3ccccc3s2)c1` has a growth of 79.7%. `C=C(C=O)[C@@H]1CC[C@]2(C)[C@H](C(=O)C=C3[C@H]4C[C@](C)(C(=O)OC)CC[C@]4(C)CC[C@]32C)[C@@]1(C)CCC#N` was tested, and the growth was -12.5% (active). `CC(=O)c1ccc(Nc2nc(SCC(C)C)nc(-c3ccccc3)c2C#N)cc1` was tested, and the growth was 47.8%. `CC1(C)CC[C@]2(C(=O)N3CCOCC3)CC[C@]3(C)C(=CC[C@@H]4[C@@]5(C)C/C(=C/c6ccco6)C(=O)C(C)(C)[C@@H]5CC[C@]43C)[C@@H]2C1` was tested, and the growth was 81.7%. `NC(N)=Nc1ccc(Nc2cccc(Oc3ccc(Cl)c(C(F)(F)F)c3)c2)cn1` was tested, and the growth was 55.7%. For `CCCCCc1ccc(S(=O)(=O)Nc2cccc(-c3csc(NC(=O)CN4CCN(CCO)CC4)n3)c2)cc1`, the growth was 101%. With `COc1ccc(C2CC(c3ccc(Nc4nc(NCCO)nc(N5CCOCC5)n4)cc3)=Nc3c(N)nc(N)nc3N2)cc1` (stereo not given) the growth was 102%. `CCNC(=O)N1CCc2cc(OC)c(OCCc3ccc(OC)nc3)cc2C1c1ccc(OC)cc1C` (stereo not given) showed a growth of 32.2%. In the case of `CCc1nn2c(C)cc(C)nc2c1Cc1ccc(/C=C/CN2CCN(CCOCCOCCN3CCN(C/C=C/c4ccc(Cc5c(CC)nn6c(C)cc(C)nc56)cc4)CC3)CC2)cc1`, the growth is reported as 1.5% (active). `CCO/C=N/C1=C(C#N)C(c2ccc(OC)cc2)c2sc3c(C)cccc3c2O1` (stereo not given) gave a growth of 37.6%. With `COc1ccc(N2CCN(C3=C(Cl)C(=O)C(C)=C(C)C3=O)CC2)cc1` the growth was 104%. For `CNC1CCc2c(sc(NC(=O)c3ccc(C(C)(C)C)cc3)c2C(N)=O)C1` (stereo not given), the growth was 37%. `O=S(=O)(NC1c2ccccc2C[C@H]1O)c1ccc(Cl)cc1Cl` (stereo not given in full) gave a growth of 96.2%.
